Results: ChEMBL document CHEMBL1961873, “Compounds: GSK PKIS; Assays: Nanosyn kinase panel” (2012)

Tests used:
[1] = target: Calcium/calmodulin-dependent protein kinase type II subunit alpha (Homo sapiens) (UniProt Q9UQM7); conditions: at 1 µM;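 also: reported value is a mean percent inhibition of CAMK2A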
[2] = target: Calcium/calmodulin-dependent protein kinase type II subunit delta (Homo sapiens) (UniProt Q13557); conditions: at 0.1 µM
[3] = target: Calcium/calmodulin-dependent protein kinase type II subunit delta (Homo sapiens) (UniProt Q13557); conditions: at 1 µM
[4] = target: T1, Calcium/calmodulin-dependent protein kinase type IV (Homo sapiens) (UniProt Q16566); conditions: at 0.1 µM
T1 sequence (whole entry): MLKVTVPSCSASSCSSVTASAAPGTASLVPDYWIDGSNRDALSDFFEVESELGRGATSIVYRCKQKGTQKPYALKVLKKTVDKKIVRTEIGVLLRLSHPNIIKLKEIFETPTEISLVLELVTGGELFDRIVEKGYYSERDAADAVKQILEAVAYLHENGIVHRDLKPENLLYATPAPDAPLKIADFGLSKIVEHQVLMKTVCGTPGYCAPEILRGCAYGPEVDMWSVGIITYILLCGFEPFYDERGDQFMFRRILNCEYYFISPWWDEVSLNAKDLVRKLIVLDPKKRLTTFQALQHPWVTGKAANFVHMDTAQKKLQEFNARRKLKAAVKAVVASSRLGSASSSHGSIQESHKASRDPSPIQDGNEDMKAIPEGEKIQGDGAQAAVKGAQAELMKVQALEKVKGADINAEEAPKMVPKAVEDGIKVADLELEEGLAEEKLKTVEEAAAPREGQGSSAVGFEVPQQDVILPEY

[5] = target: T1, Calcium/calmodulin-dependent protein kinase type IV (Homo sapiens); conditions: at 1 µM
[6] = target: T2, Serine/threonine-protein kinase Chk1 (Homo sapiens) (UniProt O14757); conditions: at 0.1 µM
T2 sequence (whole entry): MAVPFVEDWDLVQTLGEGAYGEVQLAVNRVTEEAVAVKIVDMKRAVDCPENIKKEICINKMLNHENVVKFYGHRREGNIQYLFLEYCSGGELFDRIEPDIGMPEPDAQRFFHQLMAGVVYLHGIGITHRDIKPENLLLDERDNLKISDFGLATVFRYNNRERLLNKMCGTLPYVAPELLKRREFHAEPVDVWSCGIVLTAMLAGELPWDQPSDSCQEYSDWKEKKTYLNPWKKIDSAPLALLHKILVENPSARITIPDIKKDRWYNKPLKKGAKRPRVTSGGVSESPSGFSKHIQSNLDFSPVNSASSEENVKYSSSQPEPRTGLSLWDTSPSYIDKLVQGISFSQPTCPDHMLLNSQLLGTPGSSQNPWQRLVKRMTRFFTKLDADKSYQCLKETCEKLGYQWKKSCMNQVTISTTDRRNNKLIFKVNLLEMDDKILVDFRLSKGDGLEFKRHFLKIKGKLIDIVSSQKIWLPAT

[7] = target: T2, Serine/threonine-protein kinase Chk1 (Homo sapiens); conditions: at 1 µM
[8] = target: Serine/threonine-protein kinase Chk2 (Homo sapiens) (UniProt O96017); conditions: at 0.1 µM
Serine/threonine-protein kinase Chk2 (Homo sapiens), sequence (O96017 whole entry): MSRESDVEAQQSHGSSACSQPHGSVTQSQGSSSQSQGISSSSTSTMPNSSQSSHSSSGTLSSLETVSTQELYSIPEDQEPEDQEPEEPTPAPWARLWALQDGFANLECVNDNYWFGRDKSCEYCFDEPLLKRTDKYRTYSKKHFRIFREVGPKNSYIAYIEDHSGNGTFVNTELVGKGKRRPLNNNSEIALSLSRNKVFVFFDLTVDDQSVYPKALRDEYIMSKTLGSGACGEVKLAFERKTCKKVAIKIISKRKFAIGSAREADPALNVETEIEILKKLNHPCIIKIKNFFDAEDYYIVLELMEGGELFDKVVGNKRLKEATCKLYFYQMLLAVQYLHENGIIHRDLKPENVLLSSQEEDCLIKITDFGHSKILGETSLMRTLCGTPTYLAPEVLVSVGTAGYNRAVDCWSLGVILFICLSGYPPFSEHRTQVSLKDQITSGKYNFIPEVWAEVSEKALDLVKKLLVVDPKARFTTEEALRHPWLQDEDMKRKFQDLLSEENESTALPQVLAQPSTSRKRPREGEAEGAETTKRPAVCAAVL

[9] = target: Serine/threonine-protein kinase Chk2 (Homo sapiens) (UniProt O96017); conditions: at 1 µM
[10] = target: Death-associated protein kinase 1 (Homo sapiens) (UniProt P53355); conditions: at 0.1 µM
Death-associated protein kinase 1 (Homo sapiens), sequence (P53355 whole entry, looked up): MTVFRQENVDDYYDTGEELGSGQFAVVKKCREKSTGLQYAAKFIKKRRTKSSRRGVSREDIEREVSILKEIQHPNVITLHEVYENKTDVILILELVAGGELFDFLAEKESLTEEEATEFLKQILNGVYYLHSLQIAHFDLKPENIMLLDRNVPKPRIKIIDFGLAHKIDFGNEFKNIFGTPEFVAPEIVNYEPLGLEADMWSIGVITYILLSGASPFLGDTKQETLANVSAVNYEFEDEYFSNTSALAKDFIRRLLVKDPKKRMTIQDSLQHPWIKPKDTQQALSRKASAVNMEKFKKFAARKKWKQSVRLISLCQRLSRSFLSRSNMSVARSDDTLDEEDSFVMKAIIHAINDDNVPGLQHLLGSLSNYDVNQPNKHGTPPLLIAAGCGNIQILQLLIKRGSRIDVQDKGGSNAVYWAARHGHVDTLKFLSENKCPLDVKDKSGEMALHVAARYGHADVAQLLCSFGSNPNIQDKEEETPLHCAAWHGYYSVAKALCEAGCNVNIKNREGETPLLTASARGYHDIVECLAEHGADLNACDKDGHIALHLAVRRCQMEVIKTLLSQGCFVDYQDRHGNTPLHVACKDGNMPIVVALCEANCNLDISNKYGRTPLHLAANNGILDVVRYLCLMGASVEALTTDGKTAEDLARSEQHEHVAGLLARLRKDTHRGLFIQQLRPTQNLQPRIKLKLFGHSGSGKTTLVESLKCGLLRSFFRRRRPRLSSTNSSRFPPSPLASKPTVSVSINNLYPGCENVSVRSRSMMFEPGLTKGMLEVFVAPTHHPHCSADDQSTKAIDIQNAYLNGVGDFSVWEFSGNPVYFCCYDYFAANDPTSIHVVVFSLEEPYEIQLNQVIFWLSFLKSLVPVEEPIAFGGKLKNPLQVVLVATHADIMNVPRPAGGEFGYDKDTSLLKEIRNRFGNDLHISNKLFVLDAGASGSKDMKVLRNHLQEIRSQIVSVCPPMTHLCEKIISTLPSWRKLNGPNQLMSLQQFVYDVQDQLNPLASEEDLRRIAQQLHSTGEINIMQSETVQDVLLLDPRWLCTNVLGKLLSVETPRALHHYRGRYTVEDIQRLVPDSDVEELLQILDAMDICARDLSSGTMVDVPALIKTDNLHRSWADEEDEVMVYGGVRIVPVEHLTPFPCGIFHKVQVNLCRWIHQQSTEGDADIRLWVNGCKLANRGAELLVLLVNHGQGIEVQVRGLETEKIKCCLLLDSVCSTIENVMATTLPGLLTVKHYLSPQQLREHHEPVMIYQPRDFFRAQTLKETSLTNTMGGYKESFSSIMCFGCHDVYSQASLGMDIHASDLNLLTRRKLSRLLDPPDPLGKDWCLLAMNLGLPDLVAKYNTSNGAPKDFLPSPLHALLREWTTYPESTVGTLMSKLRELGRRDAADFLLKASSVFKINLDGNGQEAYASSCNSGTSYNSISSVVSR

[11] = target: Death-associated protein kinase 1 (Homo sapiens) (UniProt P53355); conditions: at 1 µM
[12] = target: T3, Serine/threonine-protein kinase DCLK2 (Homo sapiens) (UniProt Q8N568); conditions: at 0.1 µM
T3 sequence (whole entry): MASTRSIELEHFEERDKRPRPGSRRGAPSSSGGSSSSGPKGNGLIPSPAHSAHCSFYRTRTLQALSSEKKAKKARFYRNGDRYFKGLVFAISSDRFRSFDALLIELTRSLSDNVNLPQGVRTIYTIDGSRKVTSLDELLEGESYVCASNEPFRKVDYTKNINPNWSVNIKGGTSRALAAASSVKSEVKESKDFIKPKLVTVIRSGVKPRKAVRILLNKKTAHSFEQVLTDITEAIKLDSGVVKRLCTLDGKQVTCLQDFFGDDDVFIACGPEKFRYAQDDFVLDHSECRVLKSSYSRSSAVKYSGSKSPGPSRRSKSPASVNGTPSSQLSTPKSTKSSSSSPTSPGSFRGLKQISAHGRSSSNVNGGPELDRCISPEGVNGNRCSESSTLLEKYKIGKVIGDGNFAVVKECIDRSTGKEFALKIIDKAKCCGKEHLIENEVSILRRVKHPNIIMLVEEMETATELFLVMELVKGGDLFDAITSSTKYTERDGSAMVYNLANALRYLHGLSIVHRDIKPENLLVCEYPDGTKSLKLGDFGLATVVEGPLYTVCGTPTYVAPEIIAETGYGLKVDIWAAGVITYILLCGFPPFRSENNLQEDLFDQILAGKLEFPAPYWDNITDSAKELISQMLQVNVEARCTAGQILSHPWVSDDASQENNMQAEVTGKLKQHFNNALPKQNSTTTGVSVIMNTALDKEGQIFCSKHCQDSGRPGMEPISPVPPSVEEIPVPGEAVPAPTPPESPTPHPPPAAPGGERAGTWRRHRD

[13] = target: T3, Serine/threonine-protein kinase DCLK2 (Homo sapiens); conditions: at 1 µM
[14] = target: MAP kinase-activated protein kinase 2 (Homo sapiens) (UniProt P49137); conditions: at 0.1 µM
MAP kinase-activated protein kinase 2 (Homo sapiens), sequence (P49137 whole entry, looked up): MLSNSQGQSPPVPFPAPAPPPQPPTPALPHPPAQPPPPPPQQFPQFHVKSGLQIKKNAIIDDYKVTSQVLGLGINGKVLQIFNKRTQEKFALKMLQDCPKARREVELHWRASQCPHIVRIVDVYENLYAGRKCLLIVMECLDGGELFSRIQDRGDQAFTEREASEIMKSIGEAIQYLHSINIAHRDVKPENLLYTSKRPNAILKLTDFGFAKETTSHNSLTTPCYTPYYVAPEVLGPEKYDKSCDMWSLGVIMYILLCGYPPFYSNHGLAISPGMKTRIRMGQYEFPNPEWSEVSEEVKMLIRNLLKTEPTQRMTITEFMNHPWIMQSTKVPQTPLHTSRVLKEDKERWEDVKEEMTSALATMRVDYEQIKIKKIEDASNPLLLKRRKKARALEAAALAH

[15] = target: MAP kinase-activated protein kinase 2 (Homo sapiens) (UniProt P49137); conditions: at 1 µM
[16] = target: MAP kinase-activated protein kinase 3 (Homo sapiens) (UniProt Q16644); conditions: at 0.1 µM
MAP kinase-activated protein kinase 3 (Homo sapiens), sequence (Q16644 whole entry, looked up): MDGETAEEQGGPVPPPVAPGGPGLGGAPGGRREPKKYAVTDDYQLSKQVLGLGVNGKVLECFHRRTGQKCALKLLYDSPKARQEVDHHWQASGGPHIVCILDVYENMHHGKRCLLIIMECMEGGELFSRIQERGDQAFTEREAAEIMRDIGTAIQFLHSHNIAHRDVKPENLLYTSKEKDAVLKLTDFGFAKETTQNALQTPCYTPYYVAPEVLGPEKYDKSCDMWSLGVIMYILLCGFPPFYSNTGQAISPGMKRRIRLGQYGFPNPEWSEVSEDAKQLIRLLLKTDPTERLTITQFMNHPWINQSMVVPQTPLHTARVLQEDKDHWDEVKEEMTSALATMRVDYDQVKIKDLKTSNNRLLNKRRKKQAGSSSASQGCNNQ

[17] = target: MAP kinase-activated protein kinase 3 (Homo sapiens) (UniProt Q16644); conditions: at 1 µM
[18] = target: Serine/threonine-protein kinase MARK1 (Homo sapiens) (UniProt Q9P0L2); conditions: at 0.1 µM
Serine/threonine-protein kinase MARK1 (Homo sapiens), sequence (Q9P0L2 whole entry, looked up): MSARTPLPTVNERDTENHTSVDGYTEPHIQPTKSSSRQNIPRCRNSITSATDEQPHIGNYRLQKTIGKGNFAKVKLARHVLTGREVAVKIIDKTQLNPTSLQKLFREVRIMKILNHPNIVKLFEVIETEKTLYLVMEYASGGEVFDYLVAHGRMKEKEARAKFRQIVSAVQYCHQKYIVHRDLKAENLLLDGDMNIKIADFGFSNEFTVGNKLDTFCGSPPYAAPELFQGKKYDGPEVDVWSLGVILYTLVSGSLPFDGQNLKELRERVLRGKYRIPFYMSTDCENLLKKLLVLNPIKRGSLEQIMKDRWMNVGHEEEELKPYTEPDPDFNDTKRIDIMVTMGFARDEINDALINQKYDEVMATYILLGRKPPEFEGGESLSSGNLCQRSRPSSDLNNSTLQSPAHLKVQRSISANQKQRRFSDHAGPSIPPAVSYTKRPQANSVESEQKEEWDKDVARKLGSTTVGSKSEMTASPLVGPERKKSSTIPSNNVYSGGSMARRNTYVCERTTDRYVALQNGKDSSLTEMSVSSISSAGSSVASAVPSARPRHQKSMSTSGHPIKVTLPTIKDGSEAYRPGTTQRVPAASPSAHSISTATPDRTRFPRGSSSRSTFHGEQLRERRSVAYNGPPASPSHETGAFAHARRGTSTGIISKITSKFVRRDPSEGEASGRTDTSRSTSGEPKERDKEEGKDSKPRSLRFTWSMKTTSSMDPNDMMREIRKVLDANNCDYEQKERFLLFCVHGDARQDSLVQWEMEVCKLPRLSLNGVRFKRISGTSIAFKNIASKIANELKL

[19] = target: Serine/threonine-protein kinase MARK1 (Homo sapiens) (UniProt Q9P0L2); conditions: at 1 µM
[20] = target: MAP/microtubule affinity-regulating kinase 3 (Homo sapiens) (UniProt P27448); conditions: at 0.1 µM;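 also: mean percent inhibition of MARK3 kinase activity, measured within the GSK PKIS screening panel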

Calcium/calmodulin-dependent protein kinase type II subunit delta (Homo sapiens), sequence (Q13557 whole entry): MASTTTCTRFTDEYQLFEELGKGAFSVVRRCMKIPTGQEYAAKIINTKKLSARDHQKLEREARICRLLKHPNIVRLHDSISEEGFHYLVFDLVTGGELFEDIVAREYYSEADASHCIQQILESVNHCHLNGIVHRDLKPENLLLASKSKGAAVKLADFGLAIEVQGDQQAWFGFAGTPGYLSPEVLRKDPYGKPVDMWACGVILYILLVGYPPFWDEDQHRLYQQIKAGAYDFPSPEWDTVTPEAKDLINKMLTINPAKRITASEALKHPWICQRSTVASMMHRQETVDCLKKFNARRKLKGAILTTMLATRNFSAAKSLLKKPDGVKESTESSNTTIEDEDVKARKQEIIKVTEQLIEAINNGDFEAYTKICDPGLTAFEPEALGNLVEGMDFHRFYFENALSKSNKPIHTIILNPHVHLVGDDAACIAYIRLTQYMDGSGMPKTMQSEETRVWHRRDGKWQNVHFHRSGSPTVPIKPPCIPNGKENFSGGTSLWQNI
Calcium/calmodulin-dependent protein kinase type II subunit alpha (Homo sapiens), sequence (Q9UQM7 whole entry): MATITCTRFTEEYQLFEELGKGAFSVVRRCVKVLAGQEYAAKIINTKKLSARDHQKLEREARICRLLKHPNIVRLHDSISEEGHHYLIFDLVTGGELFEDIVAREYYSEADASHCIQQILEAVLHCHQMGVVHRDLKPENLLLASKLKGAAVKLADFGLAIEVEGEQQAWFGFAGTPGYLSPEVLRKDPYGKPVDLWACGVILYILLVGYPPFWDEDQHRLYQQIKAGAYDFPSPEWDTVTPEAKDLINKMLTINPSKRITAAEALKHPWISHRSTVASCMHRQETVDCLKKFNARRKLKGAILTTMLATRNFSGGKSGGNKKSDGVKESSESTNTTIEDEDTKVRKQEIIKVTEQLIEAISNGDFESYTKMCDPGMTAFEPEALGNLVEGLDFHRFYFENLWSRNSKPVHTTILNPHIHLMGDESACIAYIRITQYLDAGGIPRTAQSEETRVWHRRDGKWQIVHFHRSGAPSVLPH

| Structure (SMILES) | inhibition [1] [%] | inhibition [2] [%] | inhibition [3] [%] | inhibition [4] [%] | inhibition [5] [%] | inhibition [6] [%] | inhibition [7] [%] | inhibition [8] [%] | inhibition [9] [%] | inhibition [10] [%] | inhibition [11] [%] | inhibition [12] [%] | inhibition [13] [%] | inhibition [14] [%] | inhibition [15] [%] | inhibition [16] [%] | inhibition [17] [%] | inhibition [18] [%] | inhibition [19] [%] | inhibition [20] [%] |
| --- | --- | --- | --- | --- | --- | --- | --- | --- | --- | --- | --- | --- | --- | --- | --- | --- | --- | --- | --- | --- |
| CC1=C(C(=O)Nc2ccc3[nH]ncc3c2)C(c2ccc(F)cc2)NC(=O)N1 (stereo not given) | 0.1 | 1.48 | 1.35 | 0.3 | -0.21 | 0.87 | 4.3 | 1.2 | 2.29 | 1.6 | 1.59 | 1.36 | -0.03 | 1.48 | 1.87 | 1.46 | 1.05 | 2.81 | 9.5 | 0.23 |
| CC1=C(C(=O)Nc2ccc3[nH]ncc3c2)C(c2ccc(Cl)c(Cl)c2)CC(=O)N1 (stereo not given) | 2.88 | 2.72 | 3.98 | 1.22 | 2.09 | -1.3 | -0.85 | 1.4 | 4.28 | -2.03 | -1.58 |  | 0.32 | 0.89 | -0.26 | 2.5 | 1.83 | 0.33 | 5.92 | 2.97 |
| CCn1c(-c2nonc2N)nc2c(C#CC(C)(C)O)nc(OC[C@@H](N)c3ccccc3)cc21 | 0.34 | -0.01 | 1.5 | 2.61 | 3.39 | -5.33 | 7.52 | -5.8 | 1.05 | -8.66 | -7.69 |  | 1.63 | -3.81 | -3.91 | -6.12 | -7.91 | 0.67 | 19.9 | 3.1 |
| CCN1CCC(CC(=O)Nc2n[nH]c3nc(-c4cccs4)c(Br)cc23)CC1 | -1.26 | -1.29 | 7.67 | 0.29 | -0.89 | 2.28 | 2.57 | -3.64 | -3.75 | 0.43 | 1.46 | 0.63 | 0.11 | -2.22 | -2.04 | -2.21 | -2.44 | -2.56 | -1.05 | 1 |
| Cc1ccc(C(=O)NC2CCCCC2)cc1-c1ccc(C(=O)NCC2CC2)cc1 | 4.57 | 4.88 | 2.35 | 3.22 | 3.67 | 6.06 | 5.14 | 1.33 | 1.29 | 3.76 | 5.32 | 3.45 |  | 0.37 | 0.95 | 1.78 | 4.53 | 1.97 | 0.65 | 3.7 |
| COc1ccc(-c2coc3ncnc(N)c23)cc1 | 3.94 | 3.92 | 5.31 | 1.63 | 1.94 | 9.42 | 12.4 | 7.79 | 8.17 | 10.8 | 12.9 | 0.87 | -0.02 | 3.78 | 4.6 | 10.7 | 11.6 | 4.41 | 3.73 | 5.6 |
| CC(C)=Cc1cccc2c1/C(=N/Nc1ccc(S(N)(=O)=O)cc1)C(=O)N2 | 6.48 | 2.83 | 11.3 | -1.55 | -0.74 | 6.35 | 10.3 | 5.36 | 9.14 | 9.26 | 10.2 | 0.25 |  | 3.53 | 3.71 | 7.64 | 7.15 | 2.11 | 24.8 | 2.08 |
| COC(=O)Nc1nc2cc(Oc3ccc(NC(=O)Nc4cccc(C(=O)O)c4)cc3)ccc2[nH]1 | 3.09 | 1.92 | 1.91 | -1.16 | -2.08 | -3.62 | -0.43 | 0.25 | 6.26 | 1.22 | 0.01 | -6.21 |  | 0.64 | 0.43 | 0.86 | -0.42 | 0.32 | 3.08 | 1.09 |
| CCCN1CCC(Oc2cc(Nc3nc(Nc4cccc(F)c4C(N)=O)c4cc[nH]c4n3)c(OC)cc2Cl)CC1 | 4.06 | 3.15 | 16.5 | 9.59 | 31.1 | 1.9 | 3.67 | 1.65 | 33.6 | 0.88 | 16.8 | -2.33 |  | -0.08 | -0.66 | 10.3 | -0.67 | -1.22 | 2.97 | -0.83 |
| CS(=O)(=O)CCNCc1ccc(-c2ccc3ncnc(Nc4ccc(OCc5ccccc5)c(Cl)c4)c3c2)o1 | -1.87 | -1.29 | 1.59 | 0.2 | 1.37 | -6.61 | -6.9 | -6.13 | -4.43 | -9.06 |  | -1.35 | 3.26 | -3.32 | -3.36 | -5.03 | -4.68 | 0.39 | 1.89 | 0.63 |
| Nc1nc(-c2ccc3c(c2)C(=Cc2cc(Br)c(O)c(Br)c2)C(=O)N3)cs1 | -3.05 | -2.31 | -1.31 | -0.65 | -2.75 | 3.04 | 1.34 | -2.92 | 0.55 | 0.32 | -4.53 | -3.76 | -0.78 | -1.56 | -1.55 | -1.77 | -1.51 | 0.42 | 1.58 | -0.72 |
| CCc1cccc(NC(=O)Nc2ccc(Oc3ccc4nc(NC(=O)OC)[nH]c4c3)cc2)c1 | 3.77 | 1.51 | 2.63 | 0.16 | -2.32 |  | -6.72 | -4.84 | -2.63 | -5.09 | -5.23 | 6.75 | 1.42 | -0.49 | -1.61 | -2.74 | -3.85 | 1.69 | 0.31 | 1.5 |
| NS(=O)(=O)c1cccc(-c2ccc3c(NC(=O)C4CC4)n[nH]c3c2)c1 | -3.57 | -2.03 | -1.61 | -0.79 | -1.58 | 3.4 | 2.13 | -2.9 | -2.43 | 1.4 | 3.03 | 0.34 |  | -1.6 | -1.12 | 2.07 | 2.74 | 0.18 | 4.41 | 2.87 |
| COc1cc(C)c(NC(=O)CN(C)C)cc1Nc1nc(Nc2cccc(F)c2C(N)=O)c2cc[nH]c2n1 | 8.59 | 4.57 | 14.2 | 9.62 | 40 | -4.03 | -1.09 | 40.2 | 76.2 | 1.58 | 35 | 1.99 |  | 0.89 | 0.73 | 3.1 | 3.56 | -0.37 | 1.38 | -0.27 |
